# Screens (PubChem)
# Hits are enriched below; roughly 3.2% of the tested compounds scored in any of these assays.
# VACV Venus inh – qHTS for Stage-Specific Inhibitors of Vaccinia Orthopoxvirus: Venus Reporter Primary qHTS | Vaccinia virus Venus reporter expression, fluorescence | Potency, µM (titrated, usually from 36.5 µM), without a hit: at the highest dose activity change, negative = inhibition, hits mostly inhibitors | hit rate 0.46% among 330,000 | AID 720580, 2013; calls by dose curve; tested in A549 cells; further: nearly all actives have a fitted effect of over 30% in size
# Vaccinia mCherry – qHTS for Stage-Specific Inhibitors of Vaccinia Orthopoxvirus: mCherry Reporter Primary qHTS | Vaccinia virus mCherry reporter infection, fluorescence | Potency, µM (highest dose often 36.5 µM), without a hit: at the top dose activity change, negative = inhibition, usual class: inhibitors | hit rate 0.63% among 310,000 | AID 720579, 2013; calls by dose curve; tested in A549 cells; further: nearly all actives have a fitted effect of over 35% in size
# Marburg entry inh – qHTS for inhibitors of binding or entry into cells for Marburg Virus; Potency, µM (titrated, usually from 37.8 µM), inactives show at the top dose activity change, negative = inhibition, actives largely listed as inhibitors; Marburg virus pseudotyped entry inhibition, cell reporter; hit rate 1.8% among 300,000; calls by dose curve; tested in HEK293 cells
# FMDV antiviral – High Throughput Screening for Foot and Mouth Disease Virus Antivirals | AID 1159524, 2015 | Potency, µM (doses to about 57.9 µM), inactives show at the highest dose activity change, negative = inhibition, actives largely listed as inhibitors | hit rate 1.2% among 410,000 | FMDV antiviral cell-based qHTS; calls by dose curve; tested in HEK293T cells; further: read-out not given here; nearly all actives have a fitted effect of over 45% in size
# LASV entry inh – qHTS for Inhibitors of binding or entry into cells for Lassa Virus; Lassa virus pseudotype entry inhibition, cell reporter; Potency, µM (doses to about 37.9 µM), without a hit: at the top dose activity change, negative = inhibition, actives largely listed as inhibitors; hit rate 1.2% among 300,000; calls by dose curve; tested in HEK293 cells; further: nearly all actives have a fitted effect of over 50% in size
# * marks the source's active call; other numbers are inactive results; i = inactive; u = inconclusive; x = no result given; [ ] = dose if it differs, or a comment. On the % scale 0 is the no-effect control and ±100 the full control effect; potency means the concentration at half of the fitted maximal effect.
SMILES,VACV Venus inh,Vaccinia mCherry,Marburg entry inh,FMDV antiviral,LASV entry inh
CCOC(=O)CSc1nc(-c2ccc(F)cc2)cc(C(F)(F)F)c1C#N,-1%,-8%,-1%[46.1 µM],32µM*,-3%[46.1 µM]
COCc1ccc(CN2CCOc3ccc(C4=Cc5ccccc5C4)cc3C2)o1,-9%,-14%,x,45%,x
CCCCCCCCN1[C@@H](CC(=O)O)c2ccc(/C=C/C(=O)O)cc2S1(=O)=O,-10%,i,x,x,x
Cc1ccc(C(=O)N/C(=C\c2cn(C)c3ccccc23)C(=O)NCCN2CCOCC2)cc1,-11%,-22%,-14%[46.1 µM],-8%,1%[46.1 µM]
OCC1OC(n2cnc3c(NCc4ccccc4O)ncnc32)C(O)C1O (stereo not given),u,u,u,-8%,2.2µM*
Cc1nc(N2CCN(Cc3ccc4c(c3)OCO4)CC2)c2oc3ccccc3c2n1,-25%,i,u,28µM*,-28%
CNc1cc(OC)c(C(=O)N[C@H]2CCN(Cc3ccccc3)[C@H]2C)cc1Cl,x,x,x,-17%,x
Cc1c(/C(O)=C2/C(=O)C(=O)N(CCN3CCOCC3)C2c2ccccn2)cnn1-c1ccccc1 (stereo not given),1%,-9%,u,1.4µM*,u
CCc1nnc(N/N=C/c2ccc(N3CCC(C)CC3)c([N+](=O)[O-])c2)n1N,u,10µM*,u,2%,u
COc1ccccc1C(C)NCC(=O)NC(=O)NCc1ccco1 (stereo not given),-17%,i,17%,-13%,-20%
CCOC(=O)c1c(C)[nH]c(C(=O)C(C)Sc2ccc(Cl)cc2)c1C (stereo not given),7.1µM*,-12%[1.46 µM],u,21%,u
COc1cc(NC(=O)c2ccc(C(C)(C)C)cc2)c(OC)cc1NC(=O)CN1CCCCC1,5%,2%,u,u,10µM*
Cc1ccc(/C=C/C(=O)NC2=NCCS2)cc1,-21%,-1%,3.2µM*,-38%,1.6µM*
Clc1cccc2c1Sc1ccccc1CC2N1CCNCC1 (stereo not given),u,u,u,-22%,5.2µM*
COc1cc(C2c3cc4c(cc3C(O)[C@H]3COC(=O)C23)OCO4)cc(OC)c1OC (stereo not given in full),-20%,-18%,x,0%,x
CNc1nc2c(c(=O)n(C)c(=O)n2C)n1CC(O)COc1ccc(OC)cc1 (stereo not given),-17%,-21%,x,u,u
Cc1ccc(-c2[nH]ncc2/C=N/n2c(COc3ccccc3C)nc3ccccc3c2=O)cc1,11µM*,u,11µM*,-17%,u
N#Cc1csc(CCNC(=O)c2ccccc2)n1,-2%,i,x,3%,x
CCOc1ccc(C(=O)Nc2cccc(OCc3cc(=O)n4cc(C)sc4n3)c2)cc1,3%,-5%,6%[46.1 µM],0%,22%[46.1 µM]
COCC(=O)N1CCC2(CC1)CN(C(=O)Nc1cccc(C#N)c1)C2,x,x,x,-4%,x
CCOc1ccc(C(C)=O)cc1CN1C(=O)C(=O)N(CC)C1=O,-2%,i,u,14µM*,15%[46.1 µM]
Cc1cc(N2CCN(Cc3nc(-c4ccc(Cl)cc4)oc3C)CC2)cc(C)n1,u,-27%,4µM*,-30%,u
COc1cccc(N2CCN(c3ncnc4c3[nH]c3ccc(F)cc34)CC2C)c1 (stereo not given),7.1µM*,x,u,2µM*,2.8µM*
O=C(O)c1ccc(-n2cccc2/C=N/NC(=O)c2cc3cc(Br)ccc3o2)cc1,x,x,-12%[46.1 µM],x,x
c1c2c(cc3sc(N4CCCCC4)nc13)OCO2,-10%,-19%,u,-39%,6.3µM*
SMILES,VACV Venus inh,Vaccinia mCherry,Marburg entry inh,FMDV antiviral,LASV entry inh
COC(=O)c1sc2c(c1C)c(=O)n(-c1ccccc1)c(=O)n2CC(=O)Nc1cccc(C)c1,-4%,-3%,x,-14%,1%[46.1 µM]
CC(C)(C)NC(=O)CN1CCN(C(=O)CCl)CC1,2.5µM*,u,u,u,u
Cc1ccc(-n2cccn2)c(CN2CCCC(C(=O)c3ccc4c(c3)OCO4)C2)c1 (stereo not given),-17%,i,10µM*,-23%,u
Cn1c(SCC(=O)N/N=C/c2ccc([N+](=O)[O-])s2)nnc1-c1ccccc1,u,28µM*,u,u,u
Cc1cc(O)cc2c1C1CCC3(C)C(O)CCC3C1C=C2 (stereo not given),u,4.5µM*,-26%[46.1 µM],-8%,-27%[46.1 µM]
O=C(Nc1cc(C(=O)N2CCN(c3ccccc3O)CC2)ccc1Cl)c1cccs1,-9%,-4%,u,-13%,u
Cc1cc(C)c2sc(NNC(=O)c3ccc(S(=O)(=O)N4CCc5ccccc5C4)cc3)nc2c1,7.9µM*,4.5µM*,u,u,12µM*
NC(=O)c1c(Br)n(C2OC(CO)C(O)C2O)c2ncnc(N)c12 (stereo not given),u,11µM*,u,-21%,u
CCOC(=O)C1(Cc2cccc(OC)c2)CCN(Cc2cccc(OCC)c2O)CC1,-12%,-26%,7.1µM*,u,-24%[46.1 µM]
COc1cc(C)ccc1OCc1cc(C(=O)N(C)CCCN2CCOCC2)no1,x,x,x,35%,x
NC(=S)NN=Cc1nccc2c(N)cccc12,u,u,x,38%,x
CC1CCCCN1S(=O)(=O)c1cc2c(=O)nc3ccccn3c2cc1Cl (stereo not given),1%,-7%,x,-13%,-26%[46.1 µM]
O=C(COc1coc(CN2CCc3ccccc3C2)cc1=O)Nc1ccc(F)cc1F,-8%,-28%,u,u,1%
COC(=O)[C@@H]1Cc2c([nH]c3ccccc23)C(C)(C)N1C(=O)CCl,u,u,7.1µM*,u,7.9µM*
CN(C)CCCN(C(=O)CCc1ccccc1)c1nc2ccc(Br)cc2s1,u,u,u,25µM*,u
CN1CCC(C2(O)c3ccccc3CCc3ccccc32)CC1,-8%,-3%,18µM*,6%,-2%
CN(C)S(=O)(=O)Oc1ccc(C(=O)Nc2cccc(C(F)(F)F)c2)cc1,x,x,x,14µM*,x
O=[N+]([O-])c1ccc(O)c(/C=N/Nc2ccccn2)c1,5µM*,1.8µM*,u,-22%,u
CCCCC(=O)N(C)c1c(C)nc2ccc(C(=O)NCCN(C)C)cn12,0%,i,x,0%,x
Cc1ccc(-c2cc(C(=O)N/N=C/c3c(C)nn(-c4ccccc4)c3C)[nH]n2)cc1,x,x,-2%,x,x
CC(CN(C)C)CN1c2ccccc2CCc2ccccc21 (stereo not given),u,-27%,13µM*,u,u
CC1(c2ccccc2)NC(=O)N(CC(=O)Nc2nnc(C3CC3)s2)C1=O (stereo not given),-7%,0%,15%,-15%,u
COc1ccc2[nH]c(=O)c3c(c2c1)OC(C)(C)C=C3,11µM*,13µM*,-6%,-24%,-14%
COc1cc(SC)ccc1C(=O)Nc1cccc(C)n1,-18%,i,10µM*,-27%,8.9µM*
C[N+]1(CC(=O)c2ccc(I)cc2)CCCc2ccccc21 (stereo not given),-26%,-13%,x,x,x
Cc1cc(F)ccc1O[C@H]1C=C[C@@H](c2ccc3c(c2)OCO3)O[C@H]1CO,x,x,14%[14.2 µM],x,x
